# Experimental data published in PubChem BioAssay (NCI).
# Where “and” joins values, the source holds several entries; their conditions need not be identical. Identical values can stand only once. The panel holds about 79,000 compounds, 15% with a hit somewhere; the sample as a whole holds those more often. Calls of active or inactive are those of the source. Rule as the data show it: active = growth inhibition above about 70%; inactive = the rest.
# Experiment: NCI Yeast Anticancer Drug Screen. Data for the rad50 strain (AID 155);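 also: 0% = growth of vehicle-only cultures of the same strain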
# Details: S. cerevisiae rad50 strain growth inhibition; at 5.0 µM (retest, dose inferred, filed as 0.5); active compounds read high
# How it was run: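 Inhibition values express reduced yeast growth in compound-treated cultures relative to vehicle-treated controls.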
row,Structure (SMILES),growth inhibition
1,Cc1cccc(Cc2ccccc2Cl)c1O,0% (inactive)
2,OC1CN(Cc2ccccc2)C[C@@H]1O (some centres not stated),8% (inactive)
3,BrC(c1cccc2ccccc12)c1cccc2ccccc12,23% (inactive)
4,COc1nc(NC2OC(CO)C(O)C(O)C2O)c(Cl)c(=O)n1C (configuration not stated),1% (inactive)
5,O=S(=O)(CC(Cl)c1ccccc1)c1nc2ccccc2s1 (configuration not stated),-7% (inactive)
6,CCCCCCCCCCCCOS(=O)(=O)O,-6% (inactive)
7,O=C(NNc1ccnc2cc(Cl)ccc12)/C(=C/c1ccc2c(c1)OCO2)NC(=O)c1ccccc1,12% (inactive)
8,O=C(CCN1CCN2c3ccccc3CCC2C1)c1ccc(F)cc1 (configuration not stated),51% (inactive) and 17% (inactive)
9,CC1C[C@]2(C)C(=O)Nc3ccccc3[C@@H]2Nc2ccccc21 (some centres not stated),6% (inactive)
10,Nc1nc(=S)c2ncn(C3OC(CO)C(O)C3O)c2[nH]1 (configuration not stated),79% (active)
11,O=C(O)c1c2ccccc2nc2[nH]c(=O)[nH]c(=O)c12,-1% (inactive)
12,N#Cc1c(/N=C/c2ccccc2Cl)sc2c1CCC2,18% (inactive)
13,CCC1=C(C)/C(=C/c2[nH]c(C)c(CC)c2C)N=C1C,-3% (inactive) and -5% (inactive)
14,O=C(O)c1ccccc1C(=O)O,-3% (inactive)
15,Cc1cc(C)nc(NS(=O)(=O)c2ccc(Nc3c4ccccc4nc4c(C(=O)NCCCN(CCO)CCO)cccc34)cc2)n1,-20% (inactive)
16,CCCCCCCCCCCCCCCCCCOCC(COP(=O)([O-])OCC[N+](C)(C)C)OC (configuration not stated),-16% (inactive)
17,S=c1nc[nH]c2[nH]ccc12,-3% (inactive)
